CtBP-E1A inh = blocks the CtBP interaction with E1A; AlphaScreen GST-E1A/His-CtBP binding, 1536-well; stronger effect = lower value; activity change, % (no concentration beside the values); actives 0.49% (n = 340,000); AID 651724; in the data active = activity change below about -65%; inconclusive = mostly about -30% to -63%; also: % is scaled to controls: 0 for no effect and ±100 for the full control effect
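AlphaScreen with 125 nM GST-E1A and 125 nM His-CtBP (5X stocks) in Tris pH 8.0, 300 mM NaCl, BSA, Tween 20, TCEP. Compounds preincubated 2 h at 37 deg C, then glutathione donor/nickel acceptor beads added for 1 h at 37 deg C in dark.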
BAZ2B block = BAZ2B (human) inhibition; AlphaScreen BAZ2B-H3K14Ac peptide displacement; AID 504333; Potency, µM (doses to about 114 µM), inactives show top-dose activity change, negative = inhibition, usual class: inhibitors; actives 4.4% (n = 360,000); also: potency is read from the fitted curve at half-maximal effect; % is scaled to controls: 0 for no effect and ±100 for the full control effect; nearly all actives have a fitted effect of over 60% in size
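AlphaScreen displacement of biotin-H3(5-23)K14Ac peptide (50 nM final) from BAZ2B (50 nM final) in PBS pH 7.4, 0.01% Tween-20; complex preformed 30 min RT, then compounds (top 110 uM) 30 min RT, beads 20 min dark.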
HP1b chromo inh = HP1-beta chromodomain-methylated histone interaction inhibition | AID 540317 | P83916 | AlphaScreen HP1-beta / biotin-H3K9me3 peptide binding | actives 0.56% (n = 390,000) | Potency, µM (titrated, usually from 114 µM), for inactives: at the highest dose activity change, negative = inhibition, hits mostly inhibitors; also: potency is read from the fitted curve at half-maximal effect; nearly all actives have a fitted effect of over 70% in size
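AlphaScreen: HP1-beta (50 nM) preformed 30 min with biotin-H3(1-18)K9me3 peptide (50 nM) in PBS pH 7.4, 0.01% Tween-20. Compound added for 30 min at RT, then streptavidin donor/nickel chelate acceptor beads (10 ug/mL) for 30 min.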
TDP1 inh = blocks human tyrosyl-DNA phosphodiesterase 1; Q9NUW8; recombinant TDP1, AlphaScreen DNA substrate cleavage; Potency, µM (titrated, usually from 130 µM), for inactives: at the top dose activity change, negative = inhibition, hits mostly inhibitors; actives 0.28% (n = 350,000); AID 485290; also: potency is read from the fitted curve at half-maximal effect; % is scaled to controls: 0 for no effect and ±100 for the full control effect; nearly all actives have a fitted effect of over 40% in size
Target sequence (Q9NUW8 whole entry, looked up): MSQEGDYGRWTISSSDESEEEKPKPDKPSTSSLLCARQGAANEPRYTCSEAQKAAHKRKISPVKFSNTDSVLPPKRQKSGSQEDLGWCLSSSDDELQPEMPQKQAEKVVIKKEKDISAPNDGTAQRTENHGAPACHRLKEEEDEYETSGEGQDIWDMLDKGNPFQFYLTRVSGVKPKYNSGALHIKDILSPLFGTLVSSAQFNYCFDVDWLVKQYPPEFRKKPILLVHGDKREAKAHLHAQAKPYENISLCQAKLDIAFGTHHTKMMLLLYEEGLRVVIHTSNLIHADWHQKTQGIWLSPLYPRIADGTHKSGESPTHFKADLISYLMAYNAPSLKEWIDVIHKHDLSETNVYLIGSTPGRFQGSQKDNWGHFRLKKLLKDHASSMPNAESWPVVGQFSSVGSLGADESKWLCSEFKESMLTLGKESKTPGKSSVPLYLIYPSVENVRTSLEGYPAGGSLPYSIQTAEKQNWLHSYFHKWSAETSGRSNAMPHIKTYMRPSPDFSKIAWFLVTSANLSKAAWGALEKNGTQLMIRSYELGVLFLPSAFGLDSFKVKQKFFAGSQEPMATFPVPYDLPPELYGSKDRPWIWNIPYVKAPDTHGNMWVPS
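E. coli-derived human Tdp1, 1 nM final. Cpd preinc 15 min RT; substrate 15 nM final, 5 min RT; AS bead mix 10 ug/ml final, 10 min RT. Signal loss = tyrosine-FITC cleavage. No-enzyme wells = max signal.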
Six1-Eya2 blk = inhibitors of human Six1/Eya2 interaction; AlphaScreen GST-Six1/His-Eya2 binding, biochemical; stronger effect = lower value; Q15475+O00167; actives 0.56% (n = 360,000); activity change, % (no concentration beside the values); in the data active = activity change below about -65%; inconclusive = mostly about -30% to -63%; also: % is scaled to controls: 0 for no effect and ±100 for the full control effect
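Six1/Eya2 binding was read as AlphaScreen signal after compounds were pinned into GST-Six1 plus His-tagged Eya2 (5X stock 250/500 nM) in pH 8.0 Tris/NaCl/TCEP buffer, beads added, then incubated 1 h, 37 C, dark.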
JMJD2A Tudor inh = JMJD2A Tudor domain (human) inhibition; Potency, µM (titrated, usually from 114 µM), without a hit: top-dose activity change, negative = inhibition, hits mostly inhibitors; AlphaScreen JMJD2A-Tudor / H3K4me3 peptide binding; AID 504339; actives 4.4% (n = 390,000); also: potency is read from the fitted curve at half-maximal effect; % is scaled to controls: 0 for no effect and ±100 for the full control effect; nearly all actives have a fitted effect of over 50% in size
Active calls of the source: *; ? = inconclusive; / = no result given; ! = not confirmed by another sample; [ ] = another dose, or the depositor's remark. Most compounds without a hit are left out; they make up all but 5.3% or so of the library. Unless noted, calls follow the shape of the dose curve; as a rule, active = well fitted inhibition curve with a large enough effect; inconclusive = small, poorly fitted or top-dose-only effect; inactive = no such curve, though single readings can be large or run the other way.

SMILES | CtBP-E1A inh | BAZ2B block | HP1b chromo inh | TDP1 inh | Six1-Eya2 blk | JMJD2A Tudor inh
CCOC(=O)c1c(C)oc2ccc(N(C(C)=O)S(=O)(=O)c3c(C)cc(C)cc3C)cc12 | / | 3% | 15% | / | / | -11%
O=C(COc1cccc(Cl)c1)N1CCC(c2nc3ccccc3o2)CC1 | / | 4% | 15% | 6% | / | -12%
O=C(Nc1nccs1)c1ccc2nccnc2c1 | ? | -2% | -22% | -5% | ? | 79µM*
O=C(Oc1c(CN2CCOCC2)cc(Cl)c2cccnc12)c1ccccc1Cl | -91* | 11µM* | 34% | 9% | -93* | 50µM*
Cc1cc(C)c(OCCCn2ccnc2)c(C)c1 | 2 | ? | 25% | / | 2 | -24%
CCCCC(CC)CO (stereo not drawn) | 1 | / | 9% | 0% | 0 | -15%
Cc1oc2c(C)c3oc(=O)c(CCC(=O)N4CCCCC4)c(C)c3cc2c1C | / | -3% | 31% | 2% | / | -14%
O=C1CC(=O)c2c1cccc2[N+](=O)[O-] | / | 50µM* | / | / | / | /
O=C(CC(NCc1ccccn1)C(=O)O)Nc1ccccc1Cl (stereo not drawn) | -89* | 2.8µM* | 59% | 10% | -91* | 20µM*
CC(C)NCC(O)COc1ccc(Br)cc1 (stereo not drawn) | 0 | -15% | 5% | 5% | 6 | -14%
COc1ccc(-n2nc3c(N4CCCC(C(=O)NCc5ccccc5C)C4)nnc(C)c3c2C)cc1 (stereo not drawn) | / | 50µM* | 33% | / | / | -26%
O=c1cc(-c2ccc(O)cc2)oc2c(O)c(O)c(O)c(O)c12 | -24 | 45µM* | ? | / | -27 | 40µM*
CN1CCN(CCOc2ccc(Cl)c(Cl)c2)CC1 | 14 | 50µM* | 16µM* | -3% | 1 | 0.79µM*
CC(=O)NC(c1ccc2ccccc2c1)c1ccc2cccnc2c1O (stereo not drawn) | -66* | 28µM* | 31% | / | -89* | 25µM*
COc1ccc(NC(=O)CSc2nnc(-c3cccs3)o2)cc1 | / | -12% | 25% | 1% | / | -4%
CCn1c(-c2sc(-c3ccccc3)nc2C)n[nH]c1=S | 1 | -8% | -6% | 0% | 0 | 18µM*
CC(=O)Nc1ccc(S(=O)(=O)Nc2ccc(C)c(C)c2)cc1 | / | / | / | 0% | / | -5%
CC1CCC(NC(=O)c2ccc(CS(=O)(=O)c3cccc(C(F)(F)F)c3)o2)CC1 (stereo not drawn) | / | ? | 60% | 5% | / | -2%
O=C(c1ccc([N+](=O)[O-])cc1)N1CCN(C(=O)c2cccs2)CC1 | 17 | -4% | 7% | -3% | 5 | -10%
NS(=O)(=O)c1ccc(NC(=O)c2csnn2)cc1 | / | -16% | ? | -2% | / | 89µM*
Cc1ccc(C(=O)/C=C/c2ccc(-c3ccccc3[N+](=O)[O-])o2)cc1 | 7 | 25µM* | ? | 8% | -10 | ?
COc1ccc(S(=O)(=O)c2c(Nc3c(C)cccc3C)sc(C(=O)c3ccc4c(c3)OCO4)c2N)cc1 | / | -13% | 9%[57 µM] | 1% | / | -33%
CCN1/C(=C/c2cc[n+](CCCS(=O)(=O)[O-])c3ccccc23)Sc2ccccc21 | -12 | ? | -8% | 4% | 0 | -5%
COc1ccc(CC(C)N2CCN(c3cccc(C(F)(F)F)c3)CC2)cc1OC (stereo not drawn) | -17 | ? | -3% | 2% | -15 | ?
C=CCNc1nc(NCCOC)c2sc(-c3ccccc3)cc2n1 | -4 | / | / | / | -2 | /
SMILES | CtBP-E1A inh | BAZ2B block | HP1b chromo inh | TDP1 inh | Six1-Eya2 blk | JMJD2A Tudor inh
C=CCNc1nc(NCc2ccc(N(C)C)cc2)c2sc(-c3ccccc3)cc2n1 | -77* | / | / | / | -73* | /
Cc1ccc(NS(=O)(=O)c2ccc3c(ccn3C)c2)cc1C | / | / | / | 0% | / | -17%
Cc1nc2c(ccc3nc(NC(=O)c4ccc5c(c4)OCCO5)sc32)s1 | 12 | -37% | 30% | / | 4 | ?
CC(C)n1c(-c2ccc(C(C)(C)C)cc2)n[nH]c1=S | -3 | -31% | 15% | 4% | -3 | 28µM*
Oc1ccccc1-c1n[nH]c(=S)n1Cc1ccco1 | -7 | -34% | -22% | 1% | -12 | 5.6µM*
CCOc1cc(CNC(=O)CSc2n[nH]c(-c3ccccc3)n2)cc(OCC)c1OCC | / | 6% | 13%[57 µM] | 5% | / | -12%
CCCC(=O)Nc1nnc(S(=O)(=O)N2CCCCCC2)s1 | -10 | 14µM*! | ? | 12% | 5 | 20µM*!
COc1ccc(OCCCN2CCCCCC2)cc1 | -9 | -36% | 15% | 6% | -5 | ?
Clc1ccc(-c2csc(N/N=C/c3ccco3)n2)cc1 | -2 | 35µM* | -12% | 12% | -8 | ?
O=C(Cc1cccs1)NNC(=S)NC(=O)c1ccc(F)c(F)c1 | -1 | 4% | 16% | 3% | -2 | -2%
Cc1ccc(CN2CCSCC2)c(C)c1 | / | ? | ? | -4% | -3 | -100%
COC(=O)/C=C1/C(=O)N/C(=N\c2nc(C)cc(C)n2)N1c1ccc(OC)cc1 | 8 | ? | 29% | 3% | 0 | 25µM*
Cc1ccccc1/C=N/n1c(C2CCCCC2)n[nH]c1=S | 0 | -1% | 29% | / | -7 | -23%
CN1CCC(Oc2ccccc2Sc2ccccc2)CC1 | -18 | -37% | ? | -5% | 0 | 0.71µM*
COc1ccc(-c2n[nH]c(=S)n2N)c(OC)c1 | / | / | ? | 3% | 8 | 7.1µM*
COc1ccc(C2Nc3ccccc3C(=O)N2Cc2ccco2)cc1COc1ccc(N)cc1 (stereo not drawn) | / | / | / | 0% | / | 22µM*
c1ccc(CNc2nc3ccccc3n2CCN2CCOCC2)nc1 | 28 | 71µM* | 19% | 1% | 4 | 25µM*
O=C1NC(Cc2ccccc2)c2nc3cc(Cl)ccc3c(=O)n2-c2ccccc21 (stereo not drawn) | / | / | / | 0% | / | /
Cc1[nH]n(-c2ccccc2)c(=O)c1N=Nc1ccccc1 | -27 | 2.5µM* | ? | 10% | ? | 11µM*
CC1(C)Cc2c(ccc3ccccc23)/C(=C/C(=O)N2CCCCC2)N1 | ? | 50µM* | -12% | 8% | 0 | -58%
Cc1ccc(C)c(OCCCCN2CCCCC2)c1 | 5 | -20% | -10% | 5% | 9 | 32µM*

Source: PubChem BioAssay
